Shown are actives, neighbours in structure and some others; about 10% of the full set was active somewhere.
Six1-Eya2 blk: blocks human Six1 binding to Eya2; AlphaScreen GST-Six1/His-Eya2 binding, biochemical; hits give low values; activity change, % (concentration not given with the values); 360,000 compounds, 0.56% hits; AID 651725; in the data active means activity change below about -65%; inconclusive means mostly about -30% to -63%; further: on the % scale 0 is the no-effect control and ±100 the full control effect
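Six1/Eya2 binding was read as AlphaScreen signal after compounds were pinned into GST-Six1 plus His-tagged Eya2 (5X stock 250/500 nM) in pH 8.0 Tris/NaCl/TCEP buffer, beads added, then incubated 1 h, 37 C, dark.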
JMJD2A Tudor inh: JMJD2A Tudor domain (human) inhibition. O75164. AlphaScreen JMJD2A-Tudor / H3K4me3 peptide binding. Potency, µM (top dose mostly 114 µM), inactives show at the top dose activity change, negative = inhibition, hits mostly inhibitors. 390,000 compounds, 4.4% hits. AID 504339; further: potency means the concentration at half of the fitted maximal effect; on the % scale 0 is the no-effect control and ±100 the full control effect; nearly all actives have a fitted effect of over 50% in size
BAZ2B block: blocks human BAZ2B. Q9UIF8. AlphaScreen BAZ2B-H3K14Ac peptide displacement. Potency, µM (doses to about 114 µM), without a hit: at the top dose activity change, negative = inhibition, usual class: inhibitors. 360,000 compounds, 4.4% hits. AID 504333; further: potency means the concentration at half of the fitted maximal effect; on the % scale 0 is the no-effect control and ±100 the full control effect; nearly all actives have a fitted effect of over 60% in size
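In this displacement format the biotinylated H3(5-23) peptide acetylated at Lys14 serves as ligand at 50 nM, with BAZ2B at 50 nM in PBS pH 7.4 containing 0.01% Tween-20. Donor and acceptor beads are 10 ug/mL final.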
G9a inh: G9a (human) methyltransferase inhibition; Q96KQ7; 350,000 compounds, 8.8% hits; G9a H3K9 monomethylation, AlphaScreen, 2 h; AID 504332; Potency, µM (series often up to 102 µM), inactives show top-dose activity, negative = inhibition, most hits filed as inhibitors; further: potency means the concentration at half of the fitted maximal effect; on the % scale 0 is the no-effect control and ±100 the full control effect; nearly all actives have a fitted effect of over 75% in size
Target sequence (Q96KQ7 913-1193 limits assumed): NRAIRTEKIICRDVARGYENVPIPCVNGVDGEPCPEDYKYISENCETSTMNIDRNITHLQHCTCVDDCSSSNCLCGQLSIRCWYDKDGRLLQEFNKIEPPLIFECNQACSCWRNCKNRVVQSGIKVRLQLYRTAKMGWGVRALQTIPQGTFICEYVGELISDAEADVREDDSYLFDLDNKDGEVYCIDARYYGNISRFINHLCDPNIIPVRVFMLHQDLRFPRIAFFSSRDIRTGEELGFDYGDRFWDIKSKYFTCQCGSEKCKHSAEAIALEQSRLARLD
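AlphaScreen detection with an anti-monomethyl H3K9 antibody quantified product after a 2 h room-temperature reaction containing 500 nM biotinylated H3K9 peptide, 20 µM SAM and 20 nM enzyme, which had been preincubated 15 min with compound.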
CtBP-E1A blk: CtBP/E1A binding inhibition; 340,000 compounds, 0.49% hits; AlphaScreen GST-E1A/His-CtBP binding, 1536-well; hits give low values; activity change, % (test concentration not listed); in the data active means activity change below about -65%; inconclusive means mostly about -30% to -63%; further: on the % scale 0 is the no-effect control and ±100 the full control effect
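Steps: dispense buffer (Tris pH 8.0, NaCl 300 mM, TCEP 1 mM, BSA, Tween 20); add 5X protein mix (GST-E1A, His-CtBP, 125 nM each); pin 23 nL compound; 2 h at 37 °C, dark; add 5X beads (50 ug/mL); 1 h; read.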
HP1b chromo inh: inhibitors of HP1-beta chromodomain binding to methylated histone tails. Potency, µM (titrated, usually from 114 µM), without a hit: top-dose activity change, negative = inhibition, most hits filed as inhibitors. 390,000 compounds, 0.56% hits. P83916. AlphaScreen HP1-beta / biotin-H3K9me3 peptide binding; further: potency means the concentration at half of the fitted maximal effect; nearly all actives have a fitted effect of over 70% in size
Target sequence (P83916 whole entry, looked up): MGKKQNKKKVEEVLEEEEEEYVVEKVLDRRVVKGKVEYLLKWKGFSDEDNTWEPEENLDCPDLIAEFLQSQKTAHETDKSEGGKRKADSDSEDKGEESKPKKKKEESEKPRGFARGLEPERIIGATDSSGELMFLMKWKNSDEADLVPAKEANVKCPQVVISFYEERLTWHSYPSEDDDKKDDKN
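Compound inhibition of the preformed complex between 50 nM HP1-beta and 50 nM biotinylated H3K9me3 peptide was read by AlphaScreen. Buffer was PBS pH 7.4 with 0.01% Tween-20. Incubations ran 30 min at room temperature, with 10 ug/mL donor/acceptor beads.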
* hit, by the source's call; ? = inconclusive; / = no result given; [ ] = another dose, or the depositor's remark. Unless noted, the call rests on the fitted dose curve; in most records, active means well fitted inhibition curve with a large enough effect; inconclusive means small, poorly fitted or top-dose-only effect; inactive means no such curve, though single readings can be large or run the other way.

SMILES | Six1-Eya2 blk | JMJD2A Tudor inh | BAZ2B block | G9a inh | CtBP-E1A blk | HP1b chromo inh
O=C(CCCOc1ccccc1)NC1CCCc2ccccc21 (stereo unspecified) | 3 | -9% | 9% | -9%[59 µM] | -15 | 46%
COc1ccc(-c2c(-c3cc(OC)cc(OC)c3)n(C)c3ccc(Br)cc23)cc1 | -8 | -26% | -37% | 28%[2.33 µM] | -2 | 24%
O=C1c2ccccc2C(=O)N1c1cccc2ncccc12 | / | 89µM* | / | / | / | /
Cc1c(Cl)cccc1NC(=O)C1C2C=CC(C2)C1C(=O)O (stereo unspecified) | -8 | -6% | 4% | 12% | -4 | 19%
O=S(=O)(c1ccccc1)c1nc(-c2ccco2)oc1NCCN1CCOCC1 | -2 | 1% | -31% | ? | -4 | 36%
COC(=O)c1sc(N2C(=O)c3oc4ccccc4c(=O)c3C2c2cccs2)nc1C (stereo unspecified) | 6 | -4% | -4% | 14µM* | 6 | 21%
O=C(C1=C(Nc2ccccc2)c2ccccc2S(=O)(=O)N1)c1ccccc1 | 3 | ? | -6% | 25µM* | 4 | ?
COc1cc(CC(=O)NCC(C)(C)N2CCOCC2)cc(OC)c1OC | 0 | -5% | 1% | 50µM* | 5 | 15%
Cc1nc(C)c(N)c(=O)[nH]1 | 7 | -9%[11.4 µM] | -28% | 50µM* | / | 29%
O=C(O)COc1ccc(/C=N/NC(=O)COc2nsnc2N2CCOCC2)cc1 | 2 | -14% | -3% | / | 3 | 21%
O=C(Oc1cccc2cccnc12)c1ccccc1 | / | / | / | 43%[59 µM] | / | /
Cc1ccc(C=C2C(=O)c3ccccc3C2=O)o1 | -24 | ? | 40µM* | 25µM* | -11 | ?
COc1ccc(/C=C2/C(=O)ON=C2c2ccccc2)cc1OC | 0 | 79µM* | ? | 7%[0.501 µM] | -2 | 4%
CCCNC(=O)c1csc2c1CCCCC2 | 5 | -8% | 7% | 15%[59 µM] | 7 | 20%
O=C(NNS(=O)(=O)c1ccc(F)cc1)c1ccccc1O | 2 | 2% | ? | 32µM* | 9 | 24%
COc1ccc(NC(=O)C(CC(=O)O)Cc2ccccc2)cc1 (stereo unspecified) | 7 | -31% | 0% | ? | 3 | 9%
Oc1ccc(-c2csc(Nc3ccccn3)n2)c(O)c1 | 2 | -26% | -12% | 45µM* | / | 14%
Cn1c(N=NC(=O)c2ccccc2)c(O)c2ccccc21 | ? | 32µM* | 22µM* | ? | ? | 32µM*
O=c1[nH]c(=S)[nH]nc1Cc1ccccc1 | 3 | ? | -7% | 40µM* | 2 | 28%
CCOC(=O)c1c(NC(=O)COc2ccccc2)sc2c1CC(C)(C)NC2(C)C | 2 | -8% | -25% | -6% | 15 | 23%
COc1ccc(CNC(=O)C2CCN(S(=O)(=O)c3ccc4nc5c(c(C(=O)O)c4c3)CC(C)CC5)CC2)cc1 (stereo unspecified) | -73* | -9% | -22% | -14%[59 µM] | -82* | 34%
CN(C)c1ccc(NC(=O)Cn2cc(S(=O)(=O)Cc3ccccc3Cl)c3ccccc32)cc1 | / | ? | 25µM* | 5µM* | / | -18%
COc1cccc(-n2cc(C(=O)NCc3ccc(C)cc3)c3ccccc3c2=O)c1 | / | 4% | -3% | 12%[59 µM] | / | 60%
CCCCn1c(NCc2ccncc2)nc2ccccc21 | -5 | -10% | -12% | -9% | 3 | 36%
C=CCNC(=S)NNC(=O)CSc1nc2ccccc2s1 | -8 | -13% | -32% | 28µM* | -4 | 33%
SMILES | Six1-Eya2 blk | JMJD2A Tudor inh | BAZ2B block | G9a inh | CtBP-E1A blk | HP1b chromo inh
Cc1cc(NS(=O)(=O)c2ccc(NC(=O)COc3ccc(Br)cc3C)cc2)no1 | / | -17% | -7% | -11%[59 µM] | / | 11%
O=C(NC1CCCC1)C(c1ccccc1)n1c(Cc2cc(F)cc(F)c2)nc2ccccc21 (stereo unspecified) | -3 | / | / | / | 2 | /
Fc1cc(Br)ccc1Nc1c2c(nc3nc(-c4cccs4)nn13)CCCC2 | / | -28% | 3% | -4%[59 µM] | / | 37%[57 µM]
COC(=O)c1ccccc1-c1ccc(/C=N/Nc2nc(N3CCCC3)nc(N3CCCC3)n2)o1 | 1 | -15% | -14% | / | 7 | 19%
C=CCc1ccc(OCC(O)CN2CCN(c3ccccc3OC)CC2)c(OC)c1 (stereo unspecified) | -3 | -22% | ? | -22%[2.33 µM] | -3 | 3%
CC(=O)Nc1ccc(S(=O)(=O)N2CCN(S(=O)(=O)c3c(F)cccc3F)CC2)cc1 | / | -12% | / | / | / | /
C[C@@H]1NC(=O)[C@H](CCC(N)=O)NC(=O)c2cc([N+](=O)[O-])cc(I)c2NCCC[C@@H](C(N)=O)NC1=O | 9 | -15% | -25% | 50µM* | -2 | 18%
CCOc1ccc(-n2c(C)cc(/C=N/N(C)C)c2C)cc1 | -16 | 45µM* | ? | 45µM* | -23 | -18%
Cc1cccc(Nc2nc(N)c([N+](=O)[O-])c(N3CCC(C)CC3)n2)c1 | -13 | 32µM* | ? | 50µM* | -21 | ?
COc1ccc(NC(=O)C(CC(=O)O)C(C)c2ccccc2)cc1 (stereo unspecified) | 12 | 14µM* | 7% | -38% | 6 | -17%
Cc1nn(S(=O)(=O)c2ccccc2)c(C)c1S(=O)(=O)N1CCOCC1 | 18 | -27% | -27% | 79µM* | 1 | 43%[57 µM]

Bioassay records (PubChem)
